The first assay concerns Human papillomavirus type 1a protein E7 (residues 44-93). Nature of the assay: HPV1a E7 fragment binders on microarrays, primary screen, biochemical, small-molecule microarray, residues 44-93, 635 nm fluorescence (AID 1108).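 Also: E7 fragment applied at 1 µg/mL in TBST for 1 h at 4 C; score combines spot fluorescence with its signal to noise ratio.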 The following applies: small-molecule microarray binding, fluorescence 635 nm; higher = more signal.
For the compound `CCOC(=O)C1=CC[C@@H](c2ccccc2)N(S(=O)(=O)c2ccc(C)cc2)[C@H]1C#N`, the composite z-score was 0.894.

`COc1ccc([Si](C)(C)[C@H]2[C@H](CCO)O[C@@]3(C(=O)N(Cc4ccccc4)c4ccc(N(C=O)c5ccccc5)cc43)[C@@H]2C)cc1` displayed a composite z-score of 1.21.

For the compound `COc1cccc(C[C@H]2C[C@@H](CO[Si](C(C)C)(C(C)C)C(C)C)N3C(=O)[C@@]4(C(C)=O)O[C@@]23[C@@H]2C(=O)N(C)C(=O)[C@@H]24)c1`, the composite z-score worked out at 1.04.

Consider `C=CC[C@@]1(C(=O)O)N=C(c2ccc(OCCCO)cc2)O[C@@H]1c1ccccc1CN=[N+]=[N-]`, for which the composite z-score amounted to 0.895.

Turning to `CCCCNC(=O)c1ccc(C#C[Si](C)(C)C)c(OC(C)=O)c1`, the composite z-score was 0.315.

With `C=CCNC(=O)[C@H]1[C@@H]2C(=O)O[C@@H](c3ccccc3)[C@@H](c3ccccc3)N2[C@@H](c2ccc(O)cc2)[C@]12C(=O)Nc1ccc(C#CC3=CCCCC3)cc12`, the composite z-score is 1.32.

System in another assay: not listed separately
Nature of the assay: modulators of HCV replicon luciferase signal, primary screen, HCV replication inhibitor project, Huh7 cells, luciferase reporter (AID 1109).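 Also: huh7 hepatoma cells harbouring a luciferase neomycin HCV replicon reporter; luciferase luminescence as measure of HCV replicon replication; test concentration not given here.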 Particulars: 48 h, higher = more signal. (Replicon systems follow genome replication, usually without infectious particles.)
In turn, `CCCCCCCCCCC(O)C1C=CC2C(=O)N(C)C(=O)C2N1N1CCCCC1` (centres undefined) showed a z-score of -0.941.

With `CCCC[C@@H]1C[C@H]1[C@@H](NC(=O)Cc1ccccc1)c1ccc(Cl)cc1`, the z-score is -1.79.

Compound `CC(C)=CCN(C(=O)C#Cc1ccccc1)[C@H](CO)c1ccccc1` came in with a z-score of -4.92.

Turning to `COc1ccc(NC(=O)O[C@H]2[C@H](OC(=O)Nc3ccc4c(c3)OCO4)[C@H](OC(=O)Nc3ccc4c(c3)OCO4)[C@@H](OC)O[C@@H]2CO)cc1`, the z-score turned out to be 0.0346.

The compound `CCCC[C@H]1OB(O)C[C@H]2C1=C(C)C[C@H]1C(=O)C=CC(=O)[C@H]12` came in with a z-score of -2.52.

`CO[C@H]1O[C@H](CO)[C@@H](OC(=O)Nc2ccccc2)[C@@H]2OC(=O)[C@H](Cc3ccccc3)C/C=C/C[C@@H](Cc3ccccc3)C(=O)O[C@@H]12` had a z-score of -3.45.

`C[C@H]1C2[C@H](Cc3ccccc3)NC(=O)[C@]23C(=O)NCC(=O)N2CCC[C@H]2C(=O)NC/C=C\C/C=C/C3[C@@H]2O[C@]12C` (some centres undefined) showed a z-score of 0.288.

The compound `[N-]=[N+]=NCc1ccccc1C[C@]1(C(=O)O)COC(c2ccc(OCCCO)cc2)=N1` returned a z-score of -0.35.

`CC(C)CNC(=O)[C@@]1(C)c2ccccc2C(=O)N(Cc2cc(F)cc(C(F)(F)F)c2)[C@H]1c1ccc(CO)cc1` showed a z-score of -0.732.

For `CN(C)CCCNC(=O)[C@@H]1c2ccccc2C(=O)N(C2Cc3ccccc3C2)[C@H]1c1ccc(CO)cc1`, the z-score was -1.9.

The compound `CCN(CC)c1ccc(N2CC=CC34O[C@@H]5C=CCOC(=O)[C@@H]5[C@H]3C(=O)N(CCO)[C@@H]4C2=O)cc1` (some centres undefined) had a z-score of 0.466.

In turn, `COc1ccccc1CN1C(=O)c2ccccc2[C@@H](C(=O)NCCCN(C)C)[C@@H]1c1ccc(CO)cc1` registered a z-score of -1.98.

As for `COc1cc(OC)c(C(O)C2C=CC3C(=O)N(c4ccccc4)C(=O)C3N2Nc2ccccc2F)cc1Br` (centres undefined), the z-score was -1.17.

The compound `CC(=O)c1ccc(C(O)C2C=CC3C(=O)NC(=O)C3N2Nc2ccc(Cl)cc2Cl)cc1` (centres undefined) had a z-score of -0.38.

`C=CCC(OC(C)=O)[C@@H]1[C@@H](N(Cc2cc3ccccc3o2)C(=O)Cc2ccc(OC)cc2)c2cc(OCCCO)ccc2N1C(=O)Cc1ccc(OC)cc1` (some centres undefined) registered a z-score of 0.028.

Turning to `COCCCN1C(=O)[C@@]2(Cc3ccccc31)c1ccccc1C(=O)N(Cc1ccccc1OC)[C@H]2c1ccc(CO)cc1`, the z-score was -0.185.

For `COc1ccc(C#Cc2ccc3c(c2)[C@]2(C(=O)N3)[C@H](C(=O)Nc3nc4ccccc4s3)[C@H]3C(=O)O[C@H](c4ccccc4)[C@H](c4ccccc4)N3[C@@H]2c2ccc(OCCO)cc2)cc1`, the z-score was -2.03.

Compound `CC(C)C[C@H]1NC(=O)[C@@H](C)NC(=O)[C@@]23C(=O)N[C@@H](Cc4ccccc4)C2[C@H](C)[C@@]2(C)O[C@H]2C3/C=C/C/C=C\CNC1=O` (some centres undefined) yielded a z-score of -1.61.

In turn, `CC(C)C[C@H]1NC(=O)[C@@]23C(=O)N[C@@H](Cc4ccccc4)C2[C@H](C)[C@@]2(C)O[C@H]2C3/C=C/C/C=C\CNC(=O)[C@@H]2CCCN2C1=O` (some centres undefined) gave a z-score of -0.0034.

In turn, `COc1ccc(C(O)C2C=CC3C(=O)N(C)C(=O)C3N2Nc2ccc([N+](=O)[O-])cc2[N+](=O)[O-])cc1OCc1ccccc1` (centres undefined) returned a z-score of 0.714.

`[N-]=[N+]=Nc1ccccc1[C@@H]1OC(c2ccc(OCCCO)cc2)=N[C@]1(Cc1ccccc1)C(N)=O` yielded a z-score of -0.837.

Turning to `CN(C)C(=O)[C@@]1(CCS(=O)(=O)c2ccccc2)N=C(c2ccc(OCCCO)cc2)O[C@H]1c1ccccc1N=[N+]=[N-]`, the z-score was -0.235.

In turn, `CN1C(=O)[C@]2(CCC(=O)OC(C)(C)C)N=C(c3ccc(OCCCO)cc3)O[C@@H]2c2ccccc21` came in with a z-score of -2.88.

These data come from PubChem BioAssay.
